The list shows a part of the results. Where a call stands in place of a potency, no number is given. Results filed as inconclusive are left out. Active and inactive are the calls of the source. Calls follow the shape of the dose curve; as a rule, active = well fitted inhibition curve with a large enough effect in the main read-out, with a control signal flat; inconclusive = small, poorly fitted or top-dose-only effect, or a change in a side signal; inactive = no such curve, though single readings can be large or run the other way.

Sequence of Caspase-7 (Homo sapiens) (P55210 24-198 limits assumed): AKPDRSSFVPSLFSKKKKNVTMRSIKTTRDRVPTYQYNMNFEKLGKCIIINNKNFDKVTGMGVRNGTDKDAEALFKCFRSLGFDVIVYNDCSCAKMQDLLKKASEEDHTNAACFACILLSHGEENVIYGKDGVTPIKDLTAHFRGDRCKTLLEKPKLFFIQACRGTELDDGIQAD
Sequence of Caspase-7 (Homo sapiens) (P55210 207-303 limits assumed): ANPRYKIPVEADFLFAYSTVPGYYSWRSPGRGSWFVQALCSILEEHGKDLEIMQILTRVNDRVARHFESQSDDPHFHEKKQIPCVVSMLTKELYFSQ

This test concerns the target Caspase-7 (Homo sapiens) (UniProt P55210). The test is described as follows: Concentration-Response Counterscreen for Redox Active Inhibitors of Caspase-7: Cysteine. Particulars: caspase-7 enzyme with cysteine, fluorogenic substrate; series mostly up to 57.5 µM. The source says:
NIH Molecular Libraries Screening Centers Network [MLSCN]
NIH Chemical Genomics Center [NCGC]
PI Name: Dr. James Wells,
Dr. Enrique Perez-Paya, Dr.Janice Williams, Dr. Dennis Wolan, a person
The caspases (Cysteine Aspartyl Protease) comprise a related family of 14 dimeric proteases that are critical mediators of apoptosis (programmed cell death) and inflammation. The caspases represent an important class of drug targets for stroke, ischemia, cancer and inflammatory diseases. […] One goal of this project was to identify compounds that act as allosteric inhibitors via stabilizing the procaspase form of the enzyme. […]
The biochemical assay was configured using purified caspase 7 at a high enzyme concentration to promote formation of the homodimers and thus facilitate the identification of allosteric inhibitors. […] After initiation of the assay with substrate the plates were rapidly read using an automated robotic system (Kalypsys, Inc.) to maintain consistent timing. […] Product formation was also measured after 1 hour. […]
Caspase 7 was prepared in buffer (50 mM HEPES pH 7.5, 50 mM KCl, 200 mM NaCl, 10 mM Cys (Aldrich cat# 861677), 0.1% CHAPS) at a concentration of 66.6 nM and 3 uL was dispensed to all wells using black solid Kalypsys 1536-well plates. […] The plates were then exposed using 405 nm excitation/520 nm emission filters for 4 sec and read at 20 sec intervals for 3 min. […]
As to `CCN1C(=O)/C(=C2/Sc3ccccc3N2CCCS(=O)(=O)O)SC1=S`, the Potency result is “inactive”.

For the compound `N#CC1=C(N)Oc2cc(O)ccc2C1C1CCCCC1` (configuration not stated), the Potency is 25.1 µM (active).
